Tau fibril FP – blocks human tau fibril formation measured by polarization; AID 1468; P10636; K18 P301L tau heparin fibrillization, Alexa594 FP, 6 h; 280,000 compounds, 0.39% hits; Potency, µM (highest dose often 57.7 µM), hits mostly inhibitors; note: nearly all actives have a fitted effect of over 55% in size
Target sequence (P10636 561-689 P618L limits assumed): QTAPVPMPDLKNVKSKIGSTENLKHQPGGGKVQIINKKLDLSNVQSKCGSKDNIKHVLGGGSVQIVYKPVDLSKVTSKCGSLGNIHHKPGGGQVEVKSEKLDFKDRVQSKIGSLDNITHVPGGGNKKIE
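Read-out: fluorescence polarization of Alexa 594-labeled tau (0.24 uM), 555 nm excitation, 632 nm emission. Mixtures held 15 uM unlabeled K18 P301L, compound and 20 uM heparin, pH 7 acetate buffer, incubated 6 hr at 37 C.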
Tau fluor cs – counter-screen for tau fibril formation inhibitors | tau K18 P301L Alexa594 fluorescence, heparin fibrillization | Potency, µM (series often up to 57.7 µM) | 280,000 compounds, 0.93% hits | AID 1463; note: nearly all actives have a fitted effect of over 55% in size
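Human tau K18 P301L (15 uM unlabeled, 0.24 uM Alexa 594-labeled) in 100 mM sodium acetate pH 7 with 20 uM heparin, 6 hr at 37 C. ThT 30 uM added, 1 hr ambient; Alexa 594 FP and total fluorescence read at 555/632 nm.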
TexasRed fluor – counter-screen for TRb-SRC2 inhibitors: fluorescence interference | AID 1479 | TRb/SRC2 Texas Red total fluorescence interference | Potency, µM (top dose mostly 106 µM) | 280,000 compounds, 0.29% hits; active = well fitted curve in either direction with a large enough effect; inconclusive = small, poorly fitted or top-dose-only effect
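Human TRb ligand-binding domain at 0.6 uM with 20 nM Texas Red SRC2 peptide in Tris buffer containing 1 uM T3 and 5% DMSO, incubated with compound 5 h at ambient temperature. Total fluorescence (555/632 nm) calculated as parallel + 2 × perpendicular.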
TRb-SRC2 inh – TRbeta-SRC2 interaction inhibition; Potency, µM (series often up to 106 µM), hits mostly inhibitors; TRbeta-SRC2 peptide binding, fluorescence polarization; receptor liganded with 1 µM T3; P10828; 280,000 compounds, 0.065% hits; note: nearly all actives have a fitted effect of over 50% in size
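Compounds were added to 0.6 uM TRb ligand-binding domain and 20 nM Texas Red-labeled SRC2 peptide in Tris buffer containing 1 uM T3, incubated 5 hr at ambient temperature, then read by fluorescence polarization.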
GoLoco inh red – RGS12 GoLoco-Gai1 interaction inhibition | 230,000 compounds, 0.44% hits | Potency, µM (top dose mostly 61.6 µM), hits mostly inhibitors | AID 880 | P63096 | Gai1:RGS12 GoLoco peptide FP, rhodamine, 10 min; active = well fitted inhibition curve with a large enough effect, not every such curve was filed as active; inactive = no such curve, though single readings can be large or run the other way; note: nearly all actives have a fitted effect of over 30% in size
Target sequence (P63096 whole entry, looked up): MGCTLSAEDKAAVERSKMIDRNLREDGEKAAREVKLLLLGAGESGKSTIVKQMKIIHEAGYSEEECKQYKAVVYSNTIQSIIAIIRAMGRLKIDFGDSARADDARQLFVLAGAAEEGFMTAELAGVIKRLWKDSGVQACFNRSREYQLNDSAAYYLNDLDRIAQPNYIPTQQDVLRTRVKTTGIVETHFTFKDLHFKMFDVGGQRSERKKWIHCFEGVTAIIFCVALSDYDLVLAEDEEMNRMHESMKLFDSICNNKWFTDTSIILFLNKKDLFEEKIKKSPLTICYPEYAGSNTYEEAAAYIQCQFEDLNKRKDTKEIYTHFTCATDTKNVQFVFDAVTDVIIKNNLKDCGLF
Tau ThT inhib – blocks human tau fibril formation measured by thioflavin T | recombinant tau K18 P301L, heparin-induced fibrillization, ThT fluorescence | Potency, µM (doses to about 57.4 µM), most hits filed as inhibitors | 270,000 compounds, 2.1% hits | AID 1460; note: nearly all actives have a fitted effect of over 55% in size
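ThT emission at 510 nm, taken 1 hr after adding 30 uM dye, quantifies aggregates formed when 20 uM heparin acts on human tau K18 P301L for 6 hr at 37 C.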
Of the large screens only hits and unclear results are named; the others gave an inactive call; [ ] = remark or other dose. Hits are enriched below; roughly 3.1% of the tested compounds scored in any of these assays. Unless noted, calls come from the whole dose curve; as a rule, active = well fitted curve in the direction sought with a large enough effect; inconclusive = small, poorly fitted or top-dose-only effect, or another doubt; inactive = no such curve, though single readings can be large; an effect the other way counts as inactive or inconclusive.

Cc1ccc(C(=O)CSC2=C(C#N)C(c3ccco3)C3=C(CCCC3=O)N2)cc1 (centres undefined)	Tau ThT inhib 16µM
COC(=O)CC1Oc2ccc(Cl)cc2-n2cc(-c3ccc(C)cc3)nc21 (centres undefined)	TexasRed fluor 22.4µM[quencher] (no result: GoLoco inh red)
CC/C(=C/c1sc2ccc(C)cc2[n+]1CCO)SC	Tau ThT inhib inconclusive
O=c1c(-c2ccc(F)cc2)nc2cnc(Oc3ccccc3)nc2n1Cc1cccs1	none (no result: Tau fibril FP, Tau fluor cs, TexasRed fluor, TRb-SRC2 inh, Tau ThT inhib)
Cc1ccc(NC2=C/C(=N\S(=O)(=O)c3cccs3)c3ccccc3C2=O)c(C)c1	Tau fluor cs inconclusive, Tau ThT inhib inconclusive
O=C(O)CCCCCN1C(=O)C(O)=C(C(=O)/C=C/c2ccccc2)C1c1cccc([N+](=O)[O-])c1 (centres undefined)	none
CC(C(=O)N1CCOCCOCCOCC1)N1C(=O)c2ccccc2C1=O (centres undefined)	none
COCCNC(=O)CSc1nnc2c(Cl)cc(Cl)cn12	Tau fibril FP 25µM, Tau ThT inhib 13µM (no result: GoLoco inh red)
O=C(c1cccc(Cl)c1)N1CCN(C2CCCCCC2)CC1	none
Cc1ccc(-[n+]2cc(=O)o[nH]2)cc1	none (no result: Tau fibril FP, Tau fluor cs, TexasRed fluor, TRb-SRC2 inh, Tau ThT inhib)
CCN1CCN(Cc2ccc(NC(=O)c3cc(NC(=O)c4cncc(-c5ccc(C#N)cc5)c4)cc(OC)c3)cc2C(F)(F)F)CC1	Tau fibril FP 8.91µM, Tau fluor cs inconclusive
NC(=O)c1cc(-c2ccccc2)sc1NC(=O)CN1CCCCC1	Tau fibril FP inconclusive, Tau fluor cs 17.8µM[quencher]
O=C(N/N=C\c1ccc(-c2ccccc2[N+](=O)[O-])o1)C1COc2ccccc2O1 (centres undefined)	Tau fibril FP inconclusive, Tau fluor cs inconclusive, Tau ThT inhib 12.6µM
Cc1ccc(/C=N\NC(=O)C2COc3cc4ccccc4cc3O2)o1 (centres undefined)	Tau ThT inhib inconclusive
C/C(=N\NC(=O)c1ccc(C)cc1C)c1ccc2c(c1)Nc1ccccc1S2	Tau fibril FP inconclusive, Tau fluor cs 17.8µM[quencher], Tau ThT inhib 14.1µM
C/C(=C\C=C(C#N)C#N)c1cc(C#N)c(N)o1	TRb-SRC2 inh inconclusive, Tau ThT inhib 12.6µM
O=C1NN(c2ccccc2)C(=O)/C1=C\c1coc2ccc(O)cc2c1=O	Tau fluor cs inconclusive, Tau ThT inhib 14.1µM
Cc1cccc(C)c1OCC(=O)OCC(=O)c1ccc2c(c1)NC(=O)CO2	none
COc1cc(/C=C2\SC(=O)N(Cc3ccc(Cl)cc3)C2=O)cc([N+](=O)[O-])c1O	Tau ThT inhib 12.6µM
CC1(OC(=O)C2CCCC2)C(=O)C=C2C=C(c3ccsc3)N(CCCCO)C=C2C1=O (centres undefined)	Tau ThT inhib inconclusive
Cc1ccc(NC(=O)Nc2cn(CC(C)C)c(=O)c3ccccc23)cc1N(C)C	Tau fibril FP inconclusive, Tau fluor cs 25.1µM[quencher], Tau ThT inhib inconclusive (no result: GoLoco inh red)
Cc1ccc(C2CC(=O)N3CN(Cc4ccco4)CSC3=C2C#N)cc1 (centres undefined)	Tau fibril FP inconclusive, Tau ThT inhib 25µM
Cc1ccc(C2=CC(C)(c3ccc(C)cc3)Nc3nc(C(F)(F)F)nn32)cc1 (centres undefined)	none
COc1ccc(C)cc1S(=O)(=O)Nc1cccc(-c2ccc(N3CCC(C)CC3)nn2)c1	none (no result: GoLoco inh red)
COc1cc(/C=C2/CCC/C(=C\c3cc(O)c(OC)c(Cl)c3)C2=O)cc(Cl)c1O	Tau fibril FP inconclusive, Tau fluor cs inconclusive, Tau ThT inhib 11.2µM
CCN(C(=O)CN1CCN(c2cccc(C(F)(F)F)c2)CC1)c1c(N)n(Cc2ccccc2)c(=O)[nH]c1=O	none
O=C(C1CC=CCC1)N1CCC(CO)(Cc2ccc(Cl)cc2)CC1 (centres undefined)	none
CCOC(=O)N=Nc1c(O)n(CC)c2ccccc12	none
O=[N+]([O-])c1ccc(N/N=C2\CC3CC=CC23)c([N+](=O)[O-])c1 (centres undefined)	Tau fluor cs inconclusive, Tau ThT inhib inconclusive
c1ccc(-c2csc(NNC3=NCCCCC3)n2)cc1	Tau fibril FP 25.1µM, Tau fluor cs inconclusive, Tau ThT inhib 25.1µM
CCN(CC)C(=O)COc1ccc(S(=O)(=O)N2CCOCC2)cc1	none
